mHTT-CaM PPI inh – disrupts binding of mutant huntingtin to calmodulin. AlphaScreen His-mHTT/GST-CaM binding, luminescence. 190,000 compounds, 3.6% hits. AID 1671202. inhibition, % at 15 µM
Pf apPOL inh – Pf-apPOL DNA polymerase inhibition | Recombinant Pf-apPOL, molecular beacon fluorescence, 1.5 h | inhibition, % at 10 µM | 210,000 compounds, 0.25% hits
Each line names hits and unclear results; the compound was inactive in the other large screens. Shown is part of a subset that was picked to be rich in hits. Rule as the data show it: active = inhibition above about 50%; inactive = the rest.

Cc1nc(N2CCOCC2)c2c(C)c(C(=O)Nc3ccc([N+](=O)[O-])cc3C)sc2n1	mHTT-CaM PPI inh 52.0
Cc1nc(SCc2ccc(C(=O)N3CCCC3)cc2)nc(N2CCOCC2)c1C	none
CC(=Cc1ccccc1)C=C1SC(=S)N(C2CC(=O)N(CCCCCC(=O)O)C2=O)C1=O (stereo unspecified)	mHTT-CaM PPI inh 53
N#Cc1c(N2CCOCC2)nsc1-c1ccccc1Cl	none (no result: mHTT-CaM PPI inh)
COc1ccccc1N1CCN(C(=O)c2nn(-c3ccc(F)cc3)c(=O)cc2OC)CC1	none
COc1cccc(OC)c1C(=O)Oc1ccc2c(c1)OC(=Cc1ccc3c(c1)OCO3)C2=O	none
COc1ccccc1C(NC(C)=O)c1cc([N+](=O)[O-])c2cccnc2c1O (stereo unspecified)	mHTT-CaM PPI inh 100
Cc1ccc(C2CC(=O)Nc3c2c(C)nn3-c2nc3ccccc3s2)cc1 (stereo unspecified)	none
O=C(NCc1ccccc1)c1cccc(N2CCNC(c3ccccc3)C2)n1 (stereo unspecified)	none
Cc1ccccc1N1CCN(C(=O)c2sc(Nc3ccc(F)cn3)nc2C)CC1	mHTT-CaM PPI inh 100.1
CC1=NOC(=O)/C1=C/c1ccc(OCc2cccc(F)c2)c(Cl)c1	none
COc1ccc([C@H]2C=C3CNS(=O)(=O)[C@H]3C[C@H]2OC(=O)c2cccs2)cc1	none
COC(=O)[C@@H]1N2C(=O)[C@@H](NC(=O)C(C)Oc3ccccc3)[C@H]2SC1(C)C (stereo partly specified)	mHTT-CaM PPI inh 66.4
Cc1ccn2c(NCc3ccccc3)c(-c3ccccc3O)nc2c1	mHTT-CaM PPI inh 80.5
Cc1cc(C)nc(-n2nc(C)c3c2NC(=O)CC3c2ccc3ccccc3c2)n1 (stereo unspecified)	mHTT-CaM PPI inh 70
c1ccc(CCNc2ccc(-c3nc(-c4ccccc4)no3)cn2)cc1	none
CCOC1=NN(c2ccc([N+](=O)[O-])cc2)C(=O)/C1=C/c1cc(OC)c(OC)cc1OC	none
c1cc2c(ccc3nonc32)nn1	none
CN(CC(=O)N1CCCCCC1)S(=O)(=O)c1ccc2[nH]c3c(c2c1)CCCC3	none
Cc1cc(C)cc(N2COc3cc4c(cc3C2)OCO4)c1	mHTT-CaM PPI inh 53.0
COc1cc(C2CC(=O)c3cnc(NC(=O)c4ccccc4)nc3C2)cc(OC)c1OC (stereo unspecified)	none
COc1ccc(OC)c(C2=NOC(C(=O)Nc3cc(OC)c(OC)c(OC)c3)C2)c1 (stereo unspecified)	none
Cc1ccc(NC(=O)C2CCCN(c3nccc4sccc34)C2)cc1F (stereo unspecified)	none
COCCNC(=O)C1CCN(Cc2cc(OC)c(OC)c(OC)c2)CC1	none
Cc1ccc(S(=O)(=O)C(CN)c2cccs2)cc1 (stereo unspecified)	Pf apPOL inh 69
CCOc1ccc(C(=O)N2CCCC3(C2)NC(=O)N(Cc2ccccc2)C3=O)cc1 (stereo unspecified)	none
COc1cccc(N2CCN(C(=O)c3csc(-c4cccnc4)n3)CC2)c1	none
COc1ccc(CCNc2ccc(C)cc2)cc1	mHTT-CaM PPI inh 70.6
COc1ccc(CNC(=O)[C@@H]2CC=C[C@@H]3CCN(Cc4ccc(OC)c(OC)c4)C(=O)[C@@H]32)cc1	none
CN1C(=O)c2cccnc2Sc2cc(C(=O)NCc3cccc(Cl)c3)ccc21	mHTT-CaM PPI inh 52
O=S(=O)(c1cccnc1)N1CCC(n2c(-c3ccoc3)nc3cccnc32)C1 (stereo unspecified)	none
CC(C)(C)C1CC=C2C(C#N)=C(N)C(C#N)(C#N)C(c3ccccc3)C2C1 (stereo unspecified)	none
Cc1ccc2nc3c(N)c(Cl)cc4c3c(c2c1)-c1ccccc1C4=O	mHTT-CaM PPI inh 61
Cc1ccc(C(=O)Nc2c3c(nn2C(C)(C)C)CSC3)cc1	none
COc1ccc(CNc2ccc3c(c2)CCC3)cc1	mHTT-CaM PPI inh 68
COc1ccccc1OCC(=O)Nc1ccc(Nc2ccccc2)cc1	mHTT-CaM PPI inh 61
O=C(NC(=O)c1ccc(-c2ccc(Cl)cc2)s1)Nc1cc(C(F)(F)F)cc(C(F)(F)F)c1	none (no result: mHTT-CaM PPI inh)
CC(=O)Nc1cc(C(=O)N2CCN(c3cc(C)ccc3C)CC2)c2ccc(C)nc2c1	mHTT-CaM PPI inh 100.0
CC(C)(C)c1ccc(OCC(=O)Nc2ccc(CC(=O)N3CCOCC3)cc2)cc1	none
COc1ccc(CCNC(=O)C2CCCN(S(=O)(=O)N3CCC(C)CC3)C2)cc1OC (stereo unspecified)	none
O=S(=O)(Cc1nc(-c2ccccc2)no1)c1ccc(F)cc1	none
COc1ccccc1OCC(=O)Nc1ccc(C(C)=O)cc1	none
O=C(c1c(Cl)cccc1Cl)N1CCCCC1	none
CSC[C@H]1CN(CCc2ccccc2)C(=O)[C@@H]1CC(=O)Nc1ccc(Br)cc1	mHTT-CaM PPI inh 63
Cc1ccc(S(=O)(=O)N2CCC(=O)N([C@H](COCc3cccc(C(F)(F)F)c3)C(C)C)CC2)cc1	none
Cc1nc2c(C(=O)O)c[nH]n2c(=O)c1Cc1ccc(Cl)cc1	none
COc1ccc(NC(=O)c2ccc(N(Cc3ccc(Cl)cc3)S(C)(=O)=O)cc2)cc1OC	none
COc1ccccc1C(NC(=O)C(C)C)c1ccc2cccnc2c1O (stereo unspecified)	mHTT-CaM PPI inh 99
Cc1cc2ccccc2n1CCNC(=O)C(C)(C)Oc1ccc(Cl)cc1	mHTT-CaM PPI inh 60
